Among the data in PubChem BioAssay (NCATS) are Potency and outcome values, retold here.

Assay [1] in a line: qHTS for differential inhibitors of proliferation of Plasmodium falciparum line Dd2 (AID 1882). Further: nearly all actives have a fitted effect of over 65% in size. Further: potency means the concentration at half of the fitted maximal effect. The settings on record: Potency: Plasmodium falciparum Dd2 proliferation inhibition; series mostly up to 28.7 µM. In a few lines: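 SYBR Green DNA fluorescence (ex 485, em 535 nm) after overnight lysis quantifies parasite growth; compound exposure lasted 72 h at 37 C on infected red cells at 2.5% hematocrit, 0.3% parasitemia (final). Artemisinin 0.29 uM and vehicle wells define normalization.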

Assay [2] is described as follows: qHTS Assay for Modulators of Human Peripheral Myelin Protein 22 (PMP22) Expression/Activity (AID 1967; active means well fitted curve in the direction sought with a large enough effect in the signal ratio; the % refers to the signal ratio). As to conditions: Cell-based PMP22 reporter, dual-color luciferase ratio, 0% = compound-free control cells, mouse Pmp22 promoter in mouse Schwann cells; series mostly up to 115 µM. The method in brief: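 MSC80 mouse Schwann cells stably carrying Pmp22 promoter–green click beetle luciferase plus EF-alpha–red luciferase control were dosed for 24h at 37 °C. Dual-colour luminescence was filter-overlap corrected; %Activity came from green/red ratio versus untreated cells.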

A short description of assay [3]: qHTS for differential inhibitors of proliferation of Plasmodium falciparum line 7G8 (AID 1815).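 Further: parasite growth measured after three days of incubation.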 Further: potency means the concentration at half of the fitted maximal effect. As to conditions: Plasmodium falciparum 7G8 proliferation inhibition; series mostly up to 28.7 µM.
Assay [4] can be described thus: qHTS for differential inhibitors of proliferation of Plasmodium falciparum line D10 (AID 1877).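 Further: parasites grown with compound for 72 h before DNA staining.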 Further: potency means the concentration at half of the fitted maximal effect. As to conditions: series mostly up to 28.7 µM.
Assay [5] can be described thus: qHTS for differential inhibitors of proliferation of Plasmodium falciparum line HB3 (AID 1886).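 Further: parasites grown with compound for 72 h before SYBR Green readout.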 Further: potency means the concentration at half of the fitted maximal effect. As to conditions: Potency: Plasmodium falciparum HB3 proliferation inhibition; series mostly up to 28.7 µM.
The nature of assay [6]: qHTS for differential inhibitors of proliferation of Plasmodium falciparum line GB4 (AID 1816).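 Further: parasite growth measured after 72 h incubation.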 Further: potency means the concentration at half of the fitted maximal effect. The settings on record: Potency: Plasmodium falciparum GB4 proliferation inhibition; series mostly up to 28.7 µM.
The nature of assay [7]: qHTS for differential inhibitors of proliferation of Plasmodium falciparum line 3D7 (AID 1876). Further: potency means the concentration at half of the fitted maximal effect. The settings on record: P. falciparum 3D7 proliferation inhibition; series mostly up to 28.7 µM.
Assay [8] is described as follows: qHTS for differential inhibitors of proliferation of Plasmodium falciparum line W2 (AID 1883).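 Further: parasites grown with compound for 72 h before lysis and staining.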 Further: potency means the concentration at half of the fitted maximal effect. The settings on record: Potency: Plasmodium falciparum W2 proliferation inhibition; series mostly up to 28.7 µM.

Results filed as inconclusive are left out. Calls of active or inactive are those of the source. Unless noted, the call rests on the fitted dose curve; in most records, active means well fitted curve in the direction sought with a large enough effect; inconclusive means small, poorly fitted or top-dose-only effect, or another doubt; inactive means no such curve, though single readings can be large; an effect the other way counts as inactive or inconclusive.

Turning to `O=C(CCNNC(=O)c1ccncc1)NCc1ccccc1`, the Potency entry in assay [1] is “inactive”. Besides, the outcome in assay [2] was inactive.
As to `Nc1c2c(nc3ccccc13)CCCC2O` (stereo not given), the Potency result in assay [3], in assay [4], in assay [1] and in assay [5] was “inactive” each time.
For `COCC(=O)O[C@]1(CCN(C)CCCc2nc3ccccc3[nH]2)CCc2cc(F)ccc2[C@@H]1C(C)C`, the Potency is 2.24 µM (active) in assay [3]; 0.141 µM (active) in assay [6]; 3.16 µM (active) in assay [7]; 8.91 µM (active) in assay [4]; 1.26 µM (active) in assay [1]; 0.501 µM (active) in assay [8]. The Potency in assay [5] was 5.01 µM (active).
In the case of `CCCN(CCC)C(=O)C(CCC(=O)O)NC(=O)c1ccccc1` (stereo not given), the Potency result in assay [3], in assay [6], in assay [7], in assay [4], in assay [1] and in assay [8] was “inactive” in each case. Moreover, the Potency result in assay [5] was “inactive”.
On to `CN(C)C(=O)Oc1ccc[n+](C)c1`, for which the Potency entry in assay [3], in assay [6], in assay [7], in assay [4], in assay [1] and in assay [8] was “inactive” each time. In addition, in assay [5], the Potency entry is “inactive”.
With `Fc1ccc(C(c2ccc(F)cc2)N2CCN(C/C=C/c3ccccc3)CC2)cc1`, the Potency is 3.98 µM (active) in assay [3]; 4.47 µM (active) in assay [6]; 12.6 µM (active) in assay [7]; 11.2 µM (active) in assay [4]; 12.6 µM (active) in assay [1]; 3.98 µM (active) in assay [8]. In addition, the Potency in assay [5] is 10 µM (active).
As for `C[C@H](CS)C(=O)N1CCC[C@H]1C(=O)O`, the Potency result in assay [3], in assay [6], in assay [7], in assay [4], in assay [8] and in assay [5] was “inactive” in each case.
Regarding `N[C@@H](COP(=O)(O)O)C(=O)O`, the Potency entry in assay [3], in assay [6], in assay [7], in assay [4], in assay [1] and in assay [5] was “inactive” throughout. For the same compound, the outcome in assay [2] was inactive.
As to `CN(C)CCOC(=O)COc1ccc(Cl)cc1`, the Potency result in assay [3], in assay [7], in assay [1], in assay [8] and in assay [5] was “inactive” each time.
With `COCCOC(=O)C1=C(C)NC(C)=C(C(=O)OC(C)C)C1c1cccc([N+](=O)[O-])c1` (stereo not given), the Potency in assay [3] is 4.47 µM (active); in assay [6] it was 10 µM (active); in assay [7], 7.94 µM (active); in assay [4], 12.6 µM (active); in assay [8], 6.31 µM (active); in assay [5], 8.91 µM (active).
On to `CCN(CC)CCOCCOC(=O)C1(c2ccccc2)CCCC1`, for which the Potency in assay [3] was 3.16 µM (active); in assay [1] it was 2.24 µM (active); in assay [8] it was 0.794 µM (active).
As to `Brc1c(NC2=NCCN2)ccc2nccnc12`, the Potency result in assay [4] and in assay [1] was “inactive” each time.
For the compound `CCN(CC)CC(=O)Nc1c(C)cccc1C`, the Potency result in assay [3], in assay [7], in assay [4], in assay [1] and in assay [5] was “inactive” throughout. Besides, the Potency in assay [8] was 14.1 µM (active). Besides, the outcome in assay [2] was inactive.
